# Inconclusive results are not listed. Activity calls are given as the source filed them. Unless noted, no cut-off is given here; in the data, nearly all actives have AC50 up to about 26 µM.
# Experiments:
# [1] = growth inhibition of DIPG glioma cells, dose response, cell-based, SU-DIPG-XVII, MIPE5.0, CellTiter-Glo, qHTS (AID 1347060); conditions: SU-DIPG-XVII viability, CellTiter-Glo ATP luminescence;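 for AC50: cells exposed to compound for 48 hours before viability readout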
# [2] = viability loss in pontine glioma line – cell-based, SU-DIPG-XXV, MIPE5.0, CellTiter-Glo, qHTS, dose response (AID 1347065); conditions: CellTiter-Glo ATP luminescence;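 note: cells exposed to compound for 48 hours before ATP readout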
# [3] = JHH-DIPG-1 glioma cell viability, MIPE5.0 library, CellTiter-Glo luminescence, qHTS (AID 1347067); conditions: JHH-DIPG-1 glioma viability, CellTiter-Glo ATP luminescence;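 note: cells exposed to compound for 48 hours before readout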
# [4] = SU-DIPG-XXV glioma cell viability, MIPE5.0 library, qHTS (AID 1347068; cut-off not given, nearly all actives have IC50 up to about 30 µM;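 for IC50: cells exposed to compound for 48 hours before viability readout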)
# [5] = sensitizers of A549 cells to miR-34 induction, primary screen, imaging, A549 dox-inducible miR-34, nuclei and caspase counts (AID 1347080;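 active = compounds whose cell count with miR-34 switched on is under 0.7 times the count with it off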); conditions: A549 miR-34 inducible, Hoechst nuclei count, 48 h
# [6] = survival rescue of mitochondrial mutant cells in low glucose, primary screen, MELAS cybrids, Rieske KO mouse fibroblasts, CellTiter-Glo (AID 1508586;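 active = mean z-score across replicates of 1.96 or higher in either the MELAS or the Rieske mutant cell line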;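 note: z relative to plate mean and SD of compound and empty wells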)
smiles,measurement,setting,value
Cn1cc(-c2c[nH]c3ncnc(N4CCOCC4)c23)cn1,outcome,[1],inactive
same,outcome,[2],inactive
same,outcome,[3],inactive
same,outcome,[4],inactive
COCCNCc1ccc(-c2cc3nccc(Oc4ccc(NC(=S)NC(=O)Cc5ccc(F)cc5)cc4F)c3s2)nc1,AC50,[1],7.42 µM (active)
same,AC50,[2],4.17 µM (active)
same,AC50,[3],7.42 µM (active)
same,IC50,[4],9.34 µM (active)
Cc1cc(C)c(S(=O)(=O)N(CCc2cccc(Br)c2)Cc2ccc(-c3cccc(S(C)(=O)=O)c3)cc2)c(C)c1,outcome,[1],inactive
same,outcome,[2],inactive
same,outcome,[3],inactive
same,outcome,[4],inactive
Cn1nccc1Nc1nccc(-c2cc3c(s2)C(C)(C)N(CCN2CCOCC2)C3=O)n1,AC50,[1],5.25 µM (active)
same,AC50,[2],10.5 µM (active)
same,AC50,[3],2.09 µM (active)
same,outcome,[4],inactive
CCN(CC)CCCC[C@H](NC(=O)[C@H](CC(C)C)NC(=O)[C@H](C)NC(=O)[C@H](Cc1ccccc1)NC(=O)c1ccc(C(C)(C)C)cc1)C(=O)N[C@@H](CO)C(=O)OC,outcome,[1],inactive
same,outcome,[2],inactive
same,outcome,[3],inactive
same,outcome,[4],inactive
Cc1c(F)cc(C(=O)NC2CC2)cc1-c1c(F)cn2c(C(C)(C)C)nnc2c1F,outcome,[1],inactive
same,outcome,[2],inactive
same,outcome,[3],inactive
same,outcome,[4],inactive
CCO[C@@H]1OC(=O)C[C@@H]1NC(=O)[C@@H]1CCCN2C(=O)CC[C@H](NC(=O)c3nccc4ccccc34)C(=O)N12,outcome,[1],inactive
same,outcome,[2],inactive
same,outcome,[3],inactive
same,outcome,[4],inactive
COCCNc1cc(NC(=O)N2CCCc3cc(CN4CCN(C)CC4=O)c(C=O)nc32)ncc1C#N,outcome,[1],inactive
same,outcome,[2],inactive
same,outcome,[3],inactive
same,outcome,[4],inactive
COc1cc2c(cc1OC)CN(CCc1ccc(-n3nnc(-c4cc(OC)c(OC)cc4NC(=O)c4cc(=O)c5ccccc5o4)n3)cc1)CC2,outcome,[1],inactive
same,outcome,[2],inactive
same,outcome,[3],inactive
same,outcome,[4],inactive
Nc1ncnc2c1C(=O)N(c1ccc(C3CCC(CC(=O)O)CC3)cc1)CCO2 (stereo unspecified),outcome,[1],inactive
same,outcome,[2],inactive
same,outcome,[3],inactive
same,outcome,[4],inactive
same,fold change,"[5]; stronger effect = lower value, cell number ratio, induced over uninduced",0.873 (inactive)
same,fold change,[5]; measured here: relative caspase fold change +Dox/-Dox,0.72
same,cell count,"[5]; measured here: total cells with miR-34 induction, stronger effect = lower value",8200
same,cell count,[5]; measured here: total cells without miR-34 induction,9390
same,z-score,"[6]; MELAS cybrid survival, CellTiter-Glo 48 h, stronger effect = higher value",-0.311 (inactive)
same,z-score,"[6]; Rieske KO mouse fibroblast survival, CellTiter-Glo 72 h",-0.473
Cn1c(-c2ccccc2C(F)(F)F)nnc1C12CCC(c3noc(C4CC(F)(F)C4)n3)(CC1)CC2,outcome,[1],inactive
same,outcome,[2],inactive
same,outcome,[3],inactive
same,outcome,[4],inactive
Cc1ccc(-c2nn(C(C)(C)CNC(=O)c3ccncc3)c3ncnc(N)c23)cc1,AC50,[1],10.5 µM (active)
same,AC50,[2],13.2 µM (active)
same,AC50,[3],13.2 µM (active)
same,IC50,[4],14.8 µM (active)
CCN(C)S(=O)(=O)Nc1ccc(F)c(C(=O)c2c[nH]c3ncc(-c4cnc(C5CC5)nc4)cc23)c1F,AC50,[1],14.8 µM (active)
same,AC50,[2],7.42 µM (active)
same,AC50,[3],16.6 µM (active)
same,IC50,[4],16.6 µM (active)
C[C@@H](OC[C@@]1(c2ccccc2)CC[C@]2(CCC(=O)N2)CN1)c1cc(C(F)(F)F)cc(C(F)(F)F)c1,AC50,[1],20.9 µM (active)
same,AC50,[2],18.6 µM (active)
same,AC50,[3],14.8 µM (active)
same,IC50,[4],20.9 µM (active)
CCCNC(=O)c1cn2ncnc(Nc3cc(C(=O)NC4CC4)ccc3C)c2c1C,outcome,[1],inactive
same,outcome,[2],inactive
same,outcome,[3],inactive
same,outcome,[4],inactive
